This is an account of results in PubChem BioAssay AID651812 (National Center for Advancing Translational Sciences (NCATS), 2012).

The campaign covered roughly 2,100 compounds. About 650 (31%) were called active. About 16% were inconclusive and are not listed. The list shows a part of the results. A number with no mark means an inactive call. The call rests on the fitted dose curve; in most records, active means well fitted inhibition curve with a large enough effect; inconclusive means small, poorly fitted or top-dose-only effect; inactive means flat fitted curve, though single readings scatter.
Potency means the concentration at half of the fitted maximal effect.

This assay is described as follows: qHTS for inhibitors of Vif-A3G interactions: Cherry picks. Further: nearly all actives have a fitted effect of over 80% in size. On activity, negative = fluorescence increase: % of control where 0% means no effect. The settings on record: HeLa A3G-eYFP + Vif (tagged APOBEC3G with the HIV-1 protein that degrades it), 24 h; Potency: eYFP fluorescence increase; series mostly up to 36.9 µM; activity, negative = fluorescence increase: at the top concentration. In outline:
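HeLa cells stably expressing A3G-eYFP and Vif, cultured overnight then exposed to compounds at several concentrations for 24 hours at 37 C, 5% CO2; cellular yellow fluorescence (488 nm ex, 500-530 nm em) imaged on Acumen, MG132 positive control.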
Background: qHTS replaces the single test concentration by a dilution series.
Regarding `C[n+]1ccc(/C=C/c2c[nH]c3ccccc23)cc1`, the Potency is 11.6 µM (active).

As for `CCCNc1c(F)c(F)c2c(C)c3ccccc3nc2c1F`, the Potency was 17.7 µM (active).

In the case of `Cc1nc2c3cc(F)ccc3n(Cc3ccccc3)c2s1`, the “activity, negative = fluorescence increase” value was -4.45%.

As for `Cc1ccc2[nH]c3c(c2c1)CN(C(=O)CN1CC(C)OC(C)C1)CC3` (stereo not given), the “activity, negative = fluorescence increase” value is -22.7%.

`CCN(CC)c1ccc2c(c1)OC(N)=C(C#N)C2c1cccnc1` (stereo not given): the Potency is 17.7 µM (active).

As to `Cc1[nH]c2ccccc2c1/C=C/c1ccnc2ccccc12`, the “activity, negative = fluorescence increase” value is -21.3% [at 46.1 µM].

For `Cc1ccc(Nc2nc(-c3cccnc3)nc3ccccc23)cc1`, the “activity, negative = fluorescence increase” value was -1.44%.

On to `CCOC(=O)Cn1c(=O)c(-c2cc(Br)ccc2N)nc2ccccc21`, for which the Potency was 11.6 µM (active).

Regarding `CCOc1ccc(-c2cc(C(F)(F)F)c(C#N)c(SCC(=O)Nc3ccccc3)n2)cc1`, the Potency was 18.4 µM (active).

For the compound `Cc1cc(/C=C2\SC(=S)N(Cc3ccco3)C2=O)c(C)n1-c1cccnc1`, the Potency was 23.1 µM (active).

For the compound `CCn1c2ccccc2c2cc(NC(=O)CNCc3ccccc3OC)ccc21`, the “activity, negative = fluorescence increase” value was -1.27%.

In the case of `COc1ccccc1N1N=C(c2ccc([N+](=O)[O-])cc2)CC1c1ccccc1` (stereo not given), the Potency is 1.4 µM (active).

On to `COc1cc2c(cc1OC)CN(C(=O)c1ccc3nc[nH]c3c1)CC2`, for which the “activity, negative = fluorescence increase” value was -3.55%.

For the compound `CC(C)(C)OC(=O)NC(Cc1ccccc1)C(=O)N1CCC(C(=O)NCC(=O)Nc2ccc(F)cc2)CC1` (stereo not given), the Potency was 18.4 µM (active).

For `Cc1nnc(NC(=O)CSc2nc(C(C)C)nc3ccccc23)s1`, the “activity, negative = fluorescence increase” value was -10.3%.

For `O=C1C=CC(O)(c2cc(=O)c3c(O)cc(O)cc3o2)C=C1`, the “activity, negative = fluorescence increase” value is 2.3%.

Turning to `COc1cc(OC)cc(C(=O)Nc2ccccc2C(=O)NC2CC2)c1`, the “activity, negative = fluorescence increase” value is -10.4%.

Take `CN(C)c1ccc(/C=C/c2ccnc3ccccc23)cc1C=O`: the “activity, negative = fluorescence increase” value is -27.4% [at 46.1 µM].

Consider `COc1ccc2[nH]cc(/C=C/c3cc[n+](C)cc3)c2c1`, for which the Potency is 13 µM (active).

`Cc1ccc(C2=NN(C(=O)c3cccs3)C(c3ccccc3O)C2)cc1` (stereo not given): the “activity, negative = fluorescence increase” value is -2.58%.

As for `CCN(CC)c1ccc(/C=C/c2ccncc2)cc1`, the Potency is 16.4 µM (active).

`CC(=O)Nc1ccc(-c2ccnc3c2CC(C)(C(=O)NCc2ccco2)O3)cc1` (stereo not given): the “activity, negative = fluorescence increase” value is -4.96%.

Regarding `Cc1ccc(S(=O)(=O)N2CCN(C(=O)CSC(=S)N3CCCC3)CC2)c(C)c1`, the “activity, negative = fluorescence increase” value is 2.82% [at 46.1 µM].

For the compound `O=C(Nc1ccccc1OC(=O)c1ccccc1)c1ccccc1`, the “activity, negative = fluorescence increase” value is -13.5%.

Regarding `CC(=O)Nc1cccc(-c2ccnc3c2CC(C)(C(=O)NCc2cccs2)O3)c1` (stereo not given), the “activity, negative = fluorescence increase” value is -10.2%.

In the case of `CC(=O)/C(N=Nc1cc(C)ccc1O)=C(\C)O`, the Potency was 16.4 µM (active).

In the case of `CCn1c(O)c(/C=N/N=C/c2ccc(OC)cc2)c2cc(C3=NNC(=O)CC3)ccc21`, the Potency was 5.8 µM (active).

As to `COc1ccc(C2C(C#N)=C(N)Oc3c2ccc2cccnc32)cc1OC` (stereo not given), the “activity, negative = fluorescence increase” value is -2.64%.

In the case of `COc1ccccc1OCC(=O)NNC(=O)Nc1ccc(Cl)cc1`, the “activity, negative = fluorescence increase” value was -5.61%.

With `CCOC(=O)C1CCCN(C(=O)c2ccc3nc(-c4cccc(OC)c4)oc3c2)C1` (stereo not given), the “activity, negative = fluorescence increase” value is -9.04%.

Regarding `COCc1ccc(O)c2ncccc12`, the “activity, negative = fluorescence increase” value was 0.129%.

For `CCOc1ncccc1C(=O)NCc1ccc(OC)cc1`, the “activity, negative = fluorescence increase” value is -0.568%.

Take `Cc1ccc(O)c(NC(=O)c2cc(-c3ccccc3O)no2)c1`: the Potency is 20.6 µM (active).

Regarding `COc1ccc(N2C(=O)CC(Sc3nc(C)c4c(n3)CCCC4)C2=O)cc1` (stereo not given), the “activity, negative = fluorescence increase” value was -0.198%.

As for `COc1cc(/C=C2\SC(=S)N(Nc3ncc(C(F)(F)F)cc3Cl)C2=O)ccc1O`, the Potency was 18.4 µM (active).

Take `Cc1ccc2nc(-c3ccccn3)c(Nc3ccccc3C)n2c1`: the “activity, negative = fluorescence increase” value is -1.59% [at 46.1 µM].

For the compound `O=[N+]([O-])c1ccccc1C1Nc2cccc3cccc(c23)N1`, the “activity, negative = fluorescence increase” value was 9.33% [at 46.1 µM].

In the case of `C=CCN1C(=O)/C(=C2/Sc3ccc(OC)cc3N2CC)SC1=S`, the Potency is 14.6 µM (active).

Regarding `CCSc1nnc(-c2sc3nnc(-c4ccccc4)c(-c4ccccc4)c3c2N)o1`, the Potency was 10.3 µM (active).

Consider `O=C(OCc1ccccc1)c1ccc(NCc2cc(O)ccc2O)cc1`, for which the “activity, negative = fluorescence increase” value is 0.113%.

In the case of `C=CCOC(=O)C1=C(C)Nc2nnnn2C1c1cccs1` (stereo not given), the “activity, negative = fluorescence increase” value was -3.28%.

`COC(=O)C1CCC(=O)N1C(c1ccc(OC)cc1)c1cc(OC)c(OC)c(OC)c1` (stereo not given): the “activity, negative = fluorescence increase” value is -7.8%.

Regarding `Cc1ccccc1C1CC(c2cccs2)=NN1S(C)(=O)=O` (stereo not given), the “activity, negative = fluorescence increase” value was -12.5% [at 46.1 µM].

With `Cc1cc(C)cc(NC(=S)NC(=O)C2CC2)c1`, the “activity, negative = fluorescence increase” value was 4.73% [at 46.1 µM].

As to `c1cncc(-c2nc(NCc3cccs3)c3ccccc3n2)c1`, the “activity, negative = fluorescence increase” value was 3.34% [at 46.1 µM].

Consider `Cc1ccc(CNC(=O)C2CC(c3cc(C(F)(F)F)cc(C(F)(F)F)c3)=NO2)o1` (stereo not given), for which the “activity, negative = fluorescence increase” value is -0.774%.

Take `O=C(O)c1cc(-c2ccc(/C=C3/SC(=S)N(Cc4ccccc4)C3=O)o2)ccc1Cl`: the Potency was 18.4 µM (active).

For the compound `CCOC(=O)Nc1ccc2c3c(cccc13)-c1ccccc1-2`, the “activity, negative = fluorescence increase” value is -23.2% [at 46.1 µM].

Turning to `CC1(C(=O)NCc2ccc(F)c(F)c2)Cc2c(-c3cccc(C(N)=O)c3)ccnc2O1` (stereo not given), the “activity, negative = fluorescence increase” value is -4.8%.

Turning to `Cc1ccccc1N1C(=O)c2cccc3c(N(C)CCO)ccc(c23)C1=O`, the Potency is 20.6 µM (active).

For the compound `COc1ccc(S(=O)(=O)N2N=C(C)Oc3ccccc3C2=O)cc1`, the “activity, negative = fluorescence increase” value is -6.59%.

For `Cc1sc2ncnc(N=Nc3c(O)[nH]c4ccccc34)c2c1C`, the Potency was 16.4 µM (active).

For the compound `c1ccc(N=NC2=NN(c3ccccc3)CS2)cc1`, the “activity, negative = fluorescence increase” value is 11.3% [at 46.1 µM].

`COc1cc(/C=C(/C#N)c2nc3ccccc3[nH]2)ccc1OCC(=O)Nc1ccccc1C(C)C`: the Potency was 16.4 µM (active).

Turning to `COc1ccc(OC)c(NCc2cccn2-c2nnc(N3CCC(C)CC3)s2)c1`, the “activity, negative = fluorescence increase” value is -2.15% [at 46.1 µM].

For `COC(=O)c1c(N2C(=O)[C@H]3[C@@H](C2=O)[C@]2(C(=O)Nc4c(C)cccc42)N2CCC[C@@H]32)sc(C)c1C`, the “activity, negative = fluorescence increase” value was -0.0305%.

In the case of `CN(C)S(=O)(=O)c1ccc2c(c1)/C(=C/c1cc3c([nH]1)CCCC3)C(=O)N2`, the Potency was 2.23 µM (active).

For the compound `Cc1cccc(CSc2cccc3cccnc23)c1`, the “activity, negative = fluorescence increase” value is -11.3%.

For `Cn1c(=S)c2[nH]c(SCCN3CCCC3)nc2n(C)c1=O`, the “activity, negative = fluorescence increase” value was -1.15% [at 46.1 µM].

In the case of `CS(=O)(=O)Nc1cccc(C2=NN(S(C)(=O)=O)C(c3ccc4c(c3)OCO4)C2)c1` (stereo not given), the “activity, negative = fluorescence increase” value is -7.77%.

Take `N#C/C(=C\c1ccc(N2CCOCC2)o1)C(=O)NC1CCCCC1`: the Potency is 15.8 µM (active).

For `CCOC(=O)C1C(=O)C=C(/C=C/c2ccc(N(C)C)cc2)CC1c1ccccc1` (stereo not given), the Potency is 6.51 µM (active).

Consider `O=[N+]([O-])c1ccc(N2CCN(Cc3ccccc3)CC2)c2c1no[n+]2[O-]`, for which the Potency is 15.8 µM (active).

As to `CCc1ccc(/C=N/NC(=O)c2cc(-c3ccncc3)nc3ccccc23)s1`, the “activity, negative = fluorescence increase” value is -2.61%.

Turning to `CSc1nc(Sc2ccccc2Cl)c2ccccc2n1`, the “activity, negative = fluorescence increase” value was -4.7%.
